Rows were chosen to be rich in hits. Some 21% of all compounds tested hit in one or more screens of this group.
HCMV inh: human cytomegalovirus inhibition; HFF cells, HCMV-luciferase reporter, 72 h; active compounds read low; activity change, negative = inhibition, % at 57.5 µM; 410,000 tested, 4.5% active; AID 1259415; in the data active means activity change below about -60%; inconclusive means no clear call, values can overlap the other calls; inactive means above about -39%; further: on the % scale 0 is the no-effect control and ±100 the full control effect
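Screen run at 2 compound doses on HFFs infected with reporter HCMV, MOI 1 PFU/cell. Luciferase activity from cell lysates at 72 h post infection gave inhibition relative to buffer-only and Salinomycin wells.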
Pf growth 96h: P. falciparum growth inhibition at 96 hours | P. falciparum luciferase reporter growth, 96 h | Potency, µM (doses to about 28.7 µM), for inactives: at the highest dose activity change, negative = inhibition, hits mostly inhibitors | 320,000 tested, 6.9% active | AID 504834; further: potency means the concentration at half of the fitted maximal effect; on the % scale 0 is the no-effect control and ±100 the full control effect
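P. falciparum expressing integrated firefly luciferase, in erythrocytes at 2% hematocrit, 0.05% parasitemia, incubated with compounds 96 h at 37 C, 5% CO2. Growth inhibition read as loss of luminescence; two-generation exposure targets delayed-death apicoplast inhibitors.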
Pf growth 48h: P. falciparum growth inhibition at 48 hours (one generation) | P. falciparum luciferase growth in erythrocytes, 48 h | AID 504832 | 310,000 tested, 5.9% active | Potency, µM (highest dose often 28.7 µM), for the others: top-dose activity change, negative = inhibition, actives largely listed as inhibitors; further: potency means the concentration at half of the fitted maximal effect; on the % scale 0 is the no-effect control and ±100 the full control effect
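Parasite viability was followed by luminescence of a genomically integrated firefly luciferase. Cultures held 0.1% parasitemia at 2% hematocrit (final), incubated under 5% CO2 at 37 C.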
Shiga toxin inh: blocks Shiga toxin action in Vero cells. Vero cells, Shiga toxin protein synthesis inhibition reporter. inhibition, % at 38.7 µM. 290,000 tested, 9.2% active; in the data active means inhibition mostly above about 28%, no sharp cut-off; inactive means mostly below about 43%; further: 0% is about no effect
CHX counter: counter-screen for Shiga toxin inhibitors: cycloheximide protein synthesis inhibition | cell reporter, cycloheximide protein synthesis inhibition counterscreen | max response, % | 300,000 tested, 12% active; in the data active means max response mostly above about 13%, no sharp cut-off; inactive means mostly below about 14%; further: read at 38.3 µM for the half of the compounds with a filed dose; 0% is about no effect
HCV inhibitor: inhibitors of hepatitis C virus infection; Huh7.5.1 HCVcc-Cre infection, luciferase reporter, 44 h; 340,000 tested, 3.4% active; Potency, µM (highest dose often 41.8 µM), for inactives: at the highest dose activity change, negative = inhibition, most hits filed as inhibitors; AID 651820; further: potency means the concentration at half of the fitted maximal effect; on the % scale 0 is the no-effect control and ±100 the full control effect
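Antiviral activity was scored by luciferase reporter output from cells infected with HCVcc-Cre (~0.5 moi) in presence of compound, 44 h infection period, cells seeded 1,000/well 4 h prior.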
* = called active by the depositor; ? = inconclusive; · = no result shown. Unless noted, the call rests on the fitted dose curve; in most records, active means well fitted inhibition curve with a large enough effect; inconclusive means small, poorly fitted or top-dose-only effect, or another doubt; inactive means no such curve, though single readings can be large or run the other way.

SMILES	HCMV inh	Pf growth 96h	Pf growth 48h	Shiga toxin inh	CHX counter	HCV inhibitor
COc1ccc(C(=O)Nc2cc(OC)nc(OC)n2)cc1	72	-1%	164%	53*	19*	-15%
CCOC(=O)Cc1cnc(NC(=O)CSc2nc3ncnc(N)c3[nH]2)s1	58	16%	7%	-3	0	-14%
O=C(Nc1cccc(F)c1)NC1CCN(Cc2ccccc2)CC1	6	11%	?	-6	1	-12%
CN(C)C(CNC(=O)c1ccc(NC(=O)c2cccs2)cc1)c1ccccc1 (stereo not given)	-1	?	?	5	-4	-21%
NC(=O)C1CCN(c2nc(-c3cccc([N+](=O)[O-])c3)cs2)CC1	·	-19%	?	·	·	·
O=NN(CC(=O)NN=CC=Cc1ccccc1)CC(=O)NN=CC=Cc1ccccc1	22	·	·	·	·	·
CCc1ccc(NC(=O)CSC2=Nc3ccccc3C3=NC(CCC(=O)NCCc4ccccc4)C(=O)N23)cc1 (stereo not given)	-9	·	·	·	·	·
Cc1ccc2c(c1)sc1nc(=O)n(-c3ccccc3)c(=O)n12	94	139%	406%	93*	45*	-11%
Cc1cc(C)cc(OC(=O)c2snnc2C)c1	11	·	·	·	·	·
CCCc1nc2ccc(NC(=O)c3ccco3)cc2c(=O)n1Cc1ccccc1Cl	?	0%	2.3µM*	0	1	?
CCC1=C(OC(=O)N(CC)CC)N2C(=O)OC(=NCC3CC3)[C@]2(Cc2ccccc2)[C@H]2C1=CC[C@H]1C(=O)N(CC)C(=O)[C@H]12	12	13µM*	7.4µM*	2	-5	5%
CCc1nnc(NC(=O)CSc2nnc(-c3ccccc3O)o2)s1	-6	27%	26%	92*	34*	17%
Cc1cccc(C)c1N(CC(=O)Nc1cc(Cl)ccc1Oc1ccccc1)S(C)(=O)=O	-12	?	10µM*	16	-3	?
O=Cc1c(C(=O)O)n(Cc2ccccc2Cl)c2ccccc12	-7	?	-8%	-11	6	20%
CCOc1ccc(C2NC(=O)c3sc(=S)n(-c4ccccc4)c3N2)cc1 (stereo not given)	107	5.9µM*	4.1µM*	-4	-5	17%
COC(=O)[C@]12CCCCC=C1N(Cc1ccccc1)C(=O)[C@H](CC(=O)NCc1cccs1)C2	-66*	·	·	·	·	·
Cc1c(C(=O)N2CCCCCC2)c(S(=O)(=O)Nc2ccc(F)cc2)c(C)n1C	-21	?	0%	-3	-1	15%
CCC(C)NC(=O)Cn1ncc2c(C)n(Cc3ccc(F)cc3)c(C)c2c1=O (stereo not given)	20	·	·	·	·	·
O=C(Nc1ccccc1-c1ccccc1)NC1CC2CCCC(C1)N2Cc1ccc(F)cc1 (stereo not given)	-40	34%	12µM*	-17	5	?
CCN(CC)C(=O)Cn1c(SCCOc2ccc(Cl)cc2)nc2ccccc21	-6	·	·	·	·	·
Cc1ccc(-c2nc3scc(CCNC(=O)Cc4ccc(Cl)cc4)n3n2)cc1	-21	·	·	·	·	·
COc1ccccc1OCCn1cc(/C=N/NC(N)=S)c2ccccc21	?	?	?	-3	-2	8.9µM*
O=c1[nH][nH]cc1C=Nc1cc(Cl)ccc1O	-3	6.6µM*	?	-18	8	-25%
Nc1c(C(=O)CSc2nncn2-c2ccccc2)c(=O)[nH]c(=O)n1C1CC1	11	12µM*	?	·	·	5%
COc1ccc(NC(=O)C(C)N2c3cccc4cccc(c34)S2(=O)=O)cc1OC (stereo not given)	-80*	-16%	?	18	-1	6.3µM*
SMILES	HCMV inh	Pf growth 96h	Pf growth 48h	Shiga toxin inh	CHX counter	HCV inhibitor
CC(=O)N(Cc1cc2cc(C)ccc2[nH]c1=O)c1cccc(C)c1C	-17	9.3µM*	0%	·	-5	-6%
Cc1ccc(/C=N/NC(=O)Cc2cccn2C)cc1	39	8%	61%	46*	26*	15%
COc1cccc(-n2ccn(CC(=O)NCCc3ccccc3)c(=O)c2=O)c1	-15	?	0%	-5	1	16%
CCCCN(C(=O)c1cc(S(=O)(=O)N2CCCCCC2)ccc1OC)c1c(N)n(CCC)c(=O)[nH]c1=O	21	-7%	?	·	·	6%
CC(=O)c1c(C)[nH]c(C(=O)OCC(=O)N2CCc3ccccc32)c1C	31	0%	33%	33	24*	-8%
O=C(Nc1ccc2c(c1)OCO2)C1Cc2c(-c3ccc4c(c3)OCO4)ccnc2O1 (stereo not given)	-62*	·	·	·	·	·
Cc1nc(NCc2ccccc2)sc1C(=O)Nc1ccccc1	-24	89%	54%	50*	26*	?
COc1ccc(NC(=O)c2oc3ccccc3c2NC(=O)c2cc(=O)c3ccccc3o2)cc1	-1	·	·	·	·	·
O=C(Nc1ccccc1)Nc1ccccc1	0	·	·	93*	48*	?
O=C(NNC(=O)c1csc(-c2cccs2)n1)c1ccc(Cl)cc1	-103*	·	·	·	·	·
O=C(Cn1c(C(F)(F)F)nc2ccccc21)c1ccc(Br)cc1	?	?	-21%	-18	-5	-14%
Cc1ccsc1C(=O)C1CCCN(Cc2cnc(N3CCCC3)s2)C1 (stereo not given)	9	22%	-4%	-19	0	?
O=C(NCCCc1ccccc1)c1cnc2n(c1=O)CCS2	39	-5%	55%	63*	38*	8%
COc1ccc(C2c3[nH]c4ccccc4c3C[C@H]3C(=O)N(C)CC(=O)N23)cc1OC (stereo not given in full)	-4	?	?	-5	-3	13%
OCC1(CCOc2ccccc2)CCN(CCCn2cccn2)CC1	6	10µM*	40%	4	-2	10%
Cc1[nH]c2ccccc2c1/C=N/NC(=O)CNC(=O)c1ccco1	17	12%	0%	-27	-2	?
O=C(O)/C=C/C(=O)Nc1ccc(C(=O)c2ccccc2)cc1	-19	?	-19%	-12	-1	6%
O=C(Nc1ccc(Cl)cc1)Nc1cc([N+](=O)[O-])ccc1F	-79*	-102%	?	25	3	-2%
O=C(CNC(=O)c1cccs1)Nc1cccc(S(=O)(=O)N2CCOCC2)c1	-20	2%	-22%	·	·	-1%
COc1ccc(C2CC(C(F)(F)F)n3nc(C(=O)O)c(Br)c3N2)cc1 (stereo not given)	4	-11%	·	-11	5	4%
COc1ccc(N(CC(=O)NCc2ccc3c(c2)OCO3)C(=O)CCC(=O)Nc2ccccn2)cc1	11	54%	12%	21	-1	-10%
COc1cc(/C=N/NC(=O)c2ccc(O)cc2)ccc1OCC(=O)Nc1cccc([N+](=O)[O-])c1	50	10µM*	22%	11	7	?
CC(C)=CCc1c(O)ccc2c1OC(c1ccc(O)c(O)c1)CC2=O (stereo not given)	-6	?	4%	4	14*	?

Bioassay records as filed in PubChem BioAssay.
